Screening results from PubChem.
DUSP3 inh = DUSP3 (human) phosphatase inhibition. P51452. recombinant VHR phosphatase, pNPP absorbance. inhibition, % at 13.3 µM. 0.52% of 290,000 active. AID 1654; in the data active = inhibition above about 50%
Y pestis TopoI = inhibitors of Yersinia pestis topoisomerase I | Y. pestis Topo-I cleavage product accumulation, plate reader | 0.064% of 360,000 active | activity, % at 10 µM; in the data active = activity above about 50%, passing the limit was not always enough; inconclusive = no clear call, values can overlap the other calls
BioA inh-1 = BioA (M. tuberculosis) enzyme inhibition. purified M. tuberculosis BioA enzyme, plate reader. inhibition, % at 9.99 µM. 0.096% of 360,000 active; in the data active = inhibition above about 40%; inconclusive = no clear call, values can overlap the other calls
TcdB inh = blocks C. difficile toxin B glycohydrolase activity; TcdB glycohydrolase enzymatic assay, plate reader; P18177; AID 652162; 0.24% of 350,000 active; inhibition, % at 9.99 µM; in the data active = inhibition above about 10%
Vc quorum ag = quorum light induction in luxS cqsA deficient V. cholerae. activation, % at 18.7 µM. V. cholerae BH1578 lux reporter, luminescence, 6 h. AID 588436. 0.16% of 350,000 active; in the data active = activation mostly above about 9.7%, no sharp cut-off; inconclusive = no clear call, values can overlap the other calls; inactive = mostly below about 3.7%
BioA inh-2 = blocks M. tuberculosis BioA aminotransferase; shares compounds with BioA inh-1; purified BioA enzyme, plate reader, dose response; max activity, %; 310 tested, under 10 active;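 also: top concentration of the dilution series was 10 µM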
HepG2 tox 2 = HepG2 viability loss; shares compounds with BioA inh-1; HepG2 cytotoxicity, plate reader; max activity, %; 310 tested, under 10 active
NIH3T3 tox 5 = NIH3T3 viability loss | shares compounds with BioA inh-1 | NIH3T3 cytotoxicity, plate reader | activity change, negative = cytotoxicity, % at 26 µM | 310 tested, under 10 active | AID 651900
Numbers without * were called inactive; i = inactive; u = inconclusive; x = not tested or not shown; [ ] = another dose, or the depositor's remark. In the library only some 0.73% were active in any assay of this set; here they are far more common. Unless noted, no rule for the calls is given here.

SMILES | DUSP3 inh | Y pestis TopoI | BioA inh-1 | TcdB inh | Vc quorum ag | BioA inh-2 | HepG2 tox 2 | NIH3T3 tox 5
C[C@H](CO)N1C[C@H](C)[C@H](CN(C)Cc2ccc(C(=O)O)cc2)Oc2ccc(NC(=O)Nc3ccccc3)cc2C1=O | x | x | -1.3 | 1.0 | x | x | x | x
COCC(=O)N1CC[C@H]2[C@@H]1c1cc(-c3ccccc3)ccc1N(C)[C@H]2CO | x | x | x | -2.0 | x | x | x | x
COc1ccc(C#Cc2cccc(-c3nc(C(=O)N4CCN(C)CC4)cc4c3[C@@H](CCO)N(S(=O)C(C)(C)C)C4)c2)cc1OC (stereo partly drawn) | x | x | x | -1.7 | x | x | x | x
COC(=O)C[C@@H]1C[C@@H]2c3cc(NC(=O)c4cccnc4)ccc3O[C@@H]2[C@@H](CO)O1 | x | x | 50.5* | 0.7 | x | 4.4 | i | 6.8
C=CCn1c(SCc2c(C(=O)OC)sc(N)c2C(=O)OC)nnc1-c1ccc(Br)cc1 | 11.6 | 14.1 | 59.3* | x | i | 9.2 | 7.3 | 1.0
O=C(C[C@@H]1C[C@@H]2c3cc(NC(=O)c4cccnc4)ccc3O[C@@H]2[C@@H](CO)O1)NCCc1ccccc1 | x | x | 41.0* | -0.1 | x | -3.9 | i | -5.5[23.5 µM]
O=C(OCC(=O)N1CCOCC1)c1ccc(F)cc1Cl | 11.3 | -7.0 | -1.7 | -1.0 | -0.2 | x | x | x
Cc1ccc(-c2cnc3c(c2)C(=O)N([C@H](C)CO)C[C@@H](C)[C@H](CN(C)C)O3)cc1 | x | x | -0.5 | 0.8 | x | x | x | x
O=C(N[C@H]1CC[C@@H](CCn2cc(-c3cccnc3)nn2)O[C@@H]1CO)c1ccccc1F | x | x | 55.2* | 0.6 | x | 8.0 | i | 6.6
COCCNC(=O)C[C@@H]1CC[C@@H]2[C@@H](COc3ccc(NC(=O)Nc4cccc(F)c4)cc3C(=O)N2C)O1 | x | x | 40.3* | -0.1 | x | 7.9 | i | 2.3[23.5 µM]
CCn1c(=O)c(=O)n(CC)c2cc(S(=O)(=O)Nc3cc(C)ccc3C)ccc21 | 3.9 | 9.6 | 42.1* | 0.0 | i | -11.5 | -15.1 | -16.0
O=C(C1CCOCC1)N1C[C@@H]2[C@H](c3ccccc31)[C@H](CO)N2C(=O)Nc1cccc(F)c1 | x | x | -1.8 | 2.3 | x | x | x | x
O=C(c1ccc(Br)s1)N1CCN(Cc2ccc3c(c2)OCO3)CC1 | 19.2 | 36.5 | 59.0* | x | 1.0 | -9.1 | -6.9 | -7.2
COCCNC(=O)C[C@H]1CC[C@@H]2[C@@H](COc3ccc(NC(=O)Nc4cccc(F)c4)cc3C(=O)N2C)O1 | x | x | 55.3* | 0.6 | x | -9.1 | i | -2.1[23.5 µM]
O=C(Nc1ncc2c(n1)CC(c1ccccc1)CC2=O)c1ccco1 (stereo not drawn) | -0.2 | -5.1 | 98.4* | 3.4 | -0.4 | 5.7 | 16.9 | 2.7
CC(C)c1ccc(C(=O)OCC(=O)c2c(N)n(C)c(=O)n(C)c2=O)cc1 | x | -3.4 | 1.8 | 1.0 | -3.2 | x | x | x
CC(C)NC(=O)N(C)C[C@@H]1Oc2cc(C#C[C@@H](C)O)ccc2S(=O)(=O)N([C@H](C)CO)C[C@@H]1C | x | x | 0.6 | -1.7 | x | x | x | x
COC(=O)C1=C(C)Nc2sc(C(N)=O)c(N)c2C1c1ccncc1 (stereo not drawn) | -17.2 | -1.5 | 76.5* | -2.1 | -0.4 | -7.8 | -15.7 | 4.5
O=C(CN1CCOCC1)NCC[C@H]1CC[C@H](NC(=O)Nc2ccc(C(F)(F)F)cc2)[C@H](CO)O1 | x | x | 1.2 | -0.4 | x | x | x | x
